# The supplement of paper PMC6555819
# Assays:
# Experiment in all cases: PBM binding z-score (relative to random genomic background probes); higher = stronger binding; sequences stand for … in GC…GCGATTGACAGCGTAGAATGAAGG
# [1] = tested on: PPARg:RXRa DBDmut IVT, anti-RXR (DBD mutation: RXRa K156A/R161A, NR concentration 270 nM, RXRa partner concentration 90 nM)
# Method in brief: (§1)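 Antibodies against each partner of ligand-free nuclear receptor dimers (one per run) detected binding on custom Agilent 4×180K protein-binding microarrays after 1 h incubation. The double-stranded probes had 34-nt variable regions carrying direct-repeat seeds, single-nucleotide variants, half-site ablations and random human genomic background sequences. Binding z-scores, from regression-normalized fluorescence, use the random background probes as reference.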
# [2] = tested on: PPARg:RXRa IVT, anti-PPARg (NR concentration 270 nM, RXRa partner concentration 90 nM)
# Method in brief: as §1
# [3] = tested on: PPARg DBDmut:RXRa IVT, anti-PPARg (DBD mutation: PPARg1 K132A/R137A, NR concentration 270 nM, RXRa partner concentration 90 nM)
# Method in brief: as §1
# [4] = tested on: PPARg DBDmut IVT, anti-PPARg (DBD mutation: PPARg1 K132A/R137A, NR concentration 270 nM)
# Method in brief: as §1
# [5] = tested on: PPARg homodimer (NR concentration 180 nM)
# Method in brief: as §1
# [6] = tested on: PXR:RXRa (NR concentration 270 nM, RXRa partner concentration 90 nM)
# Method in brief: as §1
# [7] = tested on: PXR homodimer (NR concentration 270 nM)
# Method in brief: as §1
# [8] = tested on: RARa:RXR (NR concentration 270 nM, RXRa partner concentration 90 nM)
# Method in brief: as §1
# [9] = tested on: RARa homodimer (NR concentration 270 nM)
# Method in brief: as §1
# [10] = tested on: RARb:RXRa (NR concentration 270 nM, RXRa partner concentration 90 nM)
# Method in brief: as §1
Sequence,PBM binding z-score [1],PBM binding z-score [2],PBM binding z-score [3],PBM binding z-score [4],PBM binding z-score [5],PBM binding z-score [6],PBM binding z-score [7],PBM binding z-score [8],PBM binding z-score [9],PBM binding z-score [10]
TCTTGTAGATCAAAGGTTAAGCAAGCCGAAGCCT,2.3,4.26,1.03,0.316,0.998,2.14,-0.0892,3.34,-0.483,2.11
GGGACTGGGGCAAAGCAGGTTACCATAAGGTTGG,4.85,5.97,0.631,0.017,1.03,1.21,0.82,1.18,-0.119,1.39
TCTGCTAGGTCAACGATGGTCAACTAATCTGCTA,4.51,4.3,0.357,0.326,1.75,2.4,-0.851,2.39,-0.654,4.12
TAGCCTAGGTCATGCGGGCTAGTATAGTGTCGGC,1.62,2.81,-0.158,-0.27,0.331,1.07,-0.632,1.97,-0.868,3.86
ATCTCTAGGTAAAGTTCAGTGGAAGATCGATAGA,2.46,2.61,1.21,1.71,1.29,2.07,1.8,1.44,1.81,2.86
TCGAGTAGCTTAGGGGCATTCAGAATGGCGTCGA,0.336,-0.404,-0.673,-0.923,-0.986,0.0972,-0.797,0.217,-1.45,0.238
ATAGACAGGTGATGAAGGTAACTCAGGCTATCAT,-0.221,0.67,1.3,0.102,0.341,-0.261,0.251,-0.0358,0.641,0.316
TAGCCTAGGTCAGATCGGCCCAGTATACGCTATA,0.85,1.85,-0.244,-1.36,-0.0384,0.228,-0.754,0.84,-0.69,2.95
TCTTGTAGATCAACCAGGTTAAGAAAGCCTGAGT,2.07,0.996,-0.047,0.818,-0.217,0.658,0.148,0.664,0.037,0.316
CCTACTGGGCCTTTCAGAGGTCATTGATCATATG,2.39,2.44,-0.307,0.081,2.46,4.68,2.5,4.52,1.01,2.8
CGTCCAAGGTCAAATGTCAGTGAAGAGATGACGG,3.67,4.11,0.495,-0.392,2.49,4.82,1,5.67,0.72,5.38
CCGAGTACGTTATGGGGCATTCAGGCAACGGTGA,0.389,0.0516,-0.885,-0.78,-0.751,-0.602,-0.398,-0.541,-0.162,0.16
TCTCGGAGGACACGGAGGTCAGAGCTTTCCAGAG,1.26,1.06,-0.769,-1.39,1,2.45,2.46,2.29,-0.596,3.25
AGTCAAAGTTCATCTAGGTAACGTCAGATATGCT,1.33,4.32,2.61,1.98,5.02,5.36,7.19,4.41,2.97,4.96
ATCTCTAGGTAAAGATTGTTCAGTGAATGCAAAT,2.3,1.85,0.903,0.841,0.219,0.132,0.182,0.436,1.35,0.105
CGTCCAAAGTCAGAGAGGTCAGTGAATGCCGAGT,0.254,0.644,-0.212,-0.647,1.79,3.05,1.35,2.85,0.862,3.27
CCTTACGGGTCACGAGATTATAGCACGACGAGCG,4.81,4.72,1.92,0.779,2.33,3.46,0.13,4.62,1.2,4.26
GAAACAGGGTCAAGGCCAGAGTACGCGTATTGAT,4.14,5.29,1.43,1.01,2.18,4.41,0.162,4.58,0.267,4.73
CGATCTAGGTCATCCAGGACAGTGAATACATTGA,7.91,8.21,6.15,1.47,2.27,2.13,1.59,2.41,0.582,3.89
